Inconclusive results are not listed. Unmarked numbers belong to inactive results. Active and inactive are the calls of the source. Unless noted, the call rests on the fitted dose curve; in most records, active means well fitted curve in the direction sought with a large enough effect in the repeat runs; inconclusive means weak or mixed curves; inactive means no such curve, though single readings can be large; an effect the other way counts as inactive or inconclusive.

The values that follow come from PubChem BioAssay (Tox21).

Experiment [1] in a line: qHTS assay to identify small molecule antagonists of the estrogen related receptor (ERR) signaling pathway from Tox21 library - cell viability counter screen (AID 1224834). Further: nearly all actives have a fitted effect of over 30% in size. Further: potency means the concentration at half of the fitted maximal effect. An outline of the steps:
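ERR reporter cells, 2,000 per well, rested 6 h, then exposed to compound in DMSO for 17.5 hours at 37 C. Viability read as fluorescence after 30 min with CellTiter-Fluor.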
(In qHTS, concentration-response curves come from the screen itself.)

Experiment [2] has as its target Luciferin 4-monooxygenase (Photinus pyralis) (UniProt P08659). As to the kind of experiment: qHTS assay to identify small molecule inhibitors of firefly luciferase (AID 1224835). Further: nearly all actives have a fitted effect of over 25% in size. Further: potency means the concentration at half of the fitted maximal effect. An outline of the steps:
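Biochemical qHTS: compounds run as interplate titrations against purified firefly enzyme, with D-luciferin and ATP each at its KM concentration. Light output recorded by CCD imaging.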

Experiment [3] can be described thus: qHTS assay to identify small molecule agonists of the constitutive androstane receptor (CAR) signaling pathway - cell viability counter screen (AID 1224836). Further: nearly all actives have a fitted effect of over 45% in size. Further: potency means the concentration at half of the fitted maximal effect. An outline of the steps: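 Viability read-out: CellTiter-Fluor fluorescence after 23 h compound exposure at 37 C/5% CO2 in double-stable HepG2-CYP2B6-hCAR cells, with PK11195 present at 0.75 uM final; compounds tested in 15-point titration.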

The nature of experiment [4]: qHTS assay to identify small molecule antagonists of the constitutive androstane receptor (CAR) signaling pathway - cell viability counter screen (AID 1224837). Further: nearly all actives have a fitted effect of over 45% in size. Further: potency means the concentration at half of the fitted maximal effect. In short, it runs like this:
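HepG2 cells stably carrying hCAR and CYP2B6-2.2kb reporter, stimulated with 50 nM CITCO and compounds at 15 concentrations for 23 h at 37 C. Viability measured by CellTiter-Fluor fluorescence.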

For experiment [5], the target named is Nuclear receptor subfamily 1 group I member 3 (Homo sapiens) (UniProt Q14994). As to the kind of experiment: qHTS assay to identify small molecule antagonists of the constitutive androstane receptor (CAR) signaling pathway (AID 1224838). Further: nearly all actives have a fitted effect of over 40% in size. An outline of the steps:
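HepG2 cells stably carrying hCAR and a CYP2B6-2.2kb luciferase reporter, seeded 4 hrs before compound (15 concentrations). Stimulated with 50 nM CITCO for 24 hr at 37 C. ONE-Glo luminescence read after 30 min at room temperature.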

Experiment [6] shares this target. Kind of experiment: qHTS assay to identify small molecule agonists of the constitutive androstane receptor (CAR) signaling pathway (AID 1224839). Further: nearly all actives have a fitted effect of over 15% in size. Further: potency means the concentration at half of the fitted maximal effect. An outline of the steps:
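Luminescence read-out (ONE-Glo, 30 min, room temperature) from double-stable HepG2-CYP2B6-hCAR cells exposed 24 h to 15-point compound series in presence of 0.75 uM PK11195 final.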

A short description of experiment [7]: qHTS assay to identify small molecule antagonists of the estrogen related receptor signaling pathway with the pleiotropic PPARgamma coactivator (PGC) from Tox21 10K library - cell viability counter screen (AID 1224840; active means well fitted cell-killing curve with a large enough effect in the repeat runs, not every such curve was filed as active; further: nearly all actives have a fitted effect of over 40% in size). An outline of the steps: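 PGC/ERR cells (2,000/well) plated 6 h, then compound-treated for 17.5 h at 37 C. Viability measured by CellTiter-Fluor fluorescence after 30 min at 37 C, multiplexed with the pathway assay.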

Experiment [8] is described as follows: qHTS assay to identify small molecule antagonists of the estrogen related receptor signaling pathway with the pleiotropic PPARgamma coactivator (PGC) from Tox21 10K library (AID 1224841; call rule not given here; further: series mostly up to about 92 µM; actives are mostly falling curves and most rising ones were filed inactive; nearly all actives have a fitted effect of over 50% in size). An outline of the steps: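 PGC/ERR cell line, 2,000 cells/well, pre-incubated 6 hours at 37 C, then exposed to compounds for 18 hours at 37 C; luciferase read with One-Glo luminescence after 30 min at room temperature.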

Experiment [9] is described as follows: qHTS assay to identify small molecule agonists of the estrogen related receptor signaling pathway with the pleiotropic PPARgamma coactivator (PGC) from Tox21 10K library (AID 1224842). Further: nearly all actives have a fitted effect of over 15% in size. Further: potency means the concentration at half of the fitted maximal effect. An outline of the steps:
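PGC/ERR reporter cell line, 2,000 cells per well, incubated 6 h at 37 C before 23 nL compound in DMSO was added. After 18 h at 37 C, One-Glo luminescence read following 30 min at room temperature.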

Sequence of Nuclear receptor subfamily 1 group I member 3 (Homo sapiens) (Q14994 whole entry, looked up): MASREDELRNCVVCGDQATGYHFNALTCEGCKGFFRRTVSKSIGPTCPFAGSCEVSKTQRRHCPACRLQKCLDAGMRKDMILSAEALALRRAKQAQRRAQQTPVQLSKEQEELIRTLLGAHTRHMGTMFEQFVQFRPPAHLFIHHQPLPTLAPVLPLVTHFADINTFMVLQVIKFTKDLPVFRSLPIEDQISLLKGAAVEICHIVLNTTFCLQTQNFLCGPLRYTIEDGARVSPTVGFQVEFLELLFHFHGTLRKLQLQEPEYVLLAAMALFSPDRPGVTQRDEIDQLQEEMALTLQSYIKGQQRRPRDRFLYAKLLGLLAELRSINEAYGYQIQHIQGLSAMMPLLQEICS
Sequence of Luciferin 4-monooxygenase (Photinus pyralis) (P08659 whole entry, looked up): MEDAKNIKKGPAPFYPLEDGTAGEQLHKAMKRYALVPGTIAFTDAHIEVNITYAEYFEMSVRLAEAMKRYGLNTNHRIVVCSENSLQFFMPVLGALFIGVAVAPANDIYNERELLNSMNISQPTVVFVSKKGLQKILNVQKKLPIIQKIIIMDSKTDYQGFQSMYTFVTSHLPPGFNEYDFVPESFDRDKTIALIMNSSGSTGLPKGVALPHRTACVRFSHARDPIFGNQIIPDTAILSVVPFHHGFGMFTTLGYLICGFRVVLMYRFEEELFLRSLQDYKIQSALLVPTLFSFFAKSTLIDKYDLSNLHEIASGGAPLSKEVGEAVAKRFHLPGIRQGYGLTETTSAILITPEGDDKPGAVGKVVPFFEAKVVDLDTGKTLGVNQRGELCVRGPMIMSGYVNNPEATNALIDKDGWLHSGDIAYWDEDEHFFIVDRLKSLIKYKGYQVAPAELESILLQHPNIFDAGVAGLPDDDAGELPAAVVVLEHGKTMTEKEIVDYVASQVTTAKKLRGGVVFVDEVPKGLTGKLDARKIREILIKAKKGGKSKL

As for `Cc1cc2c(s1)Nc1ccccc1N=C2N1CCN(C)CC1`, the Potency in experiment [1] is 5.96 µM (active); in experiment [3], 8.41 µM (active); in [4] it was 3.35 µM (active). Further, the Potency result in experiment [2], in experiment [5], in [6], in experiment [7], in [8] and in experiment [9] was “inactive” each time.

`CC(CNC1CCCCC1)OC(=O)c1ccccc1` (stereo not drawn): the Potency result in experiment [1], in [2], in [3], in [4], in experiment [5] and in [7] was “inactive” in each case. Moreover, the Potency entry in experiment [8] and in [9] was “inactive” throughout.

Consider `C/C(=N\O)[C@@H](C)NCC(C)(C)CN[C@H](C)/C(C)=N/O`, for which the Potency result in experiment [1], in [2], in experiment [3], in experiment [4] and in experiment [7] was “inactive” each time.

`CN(C)CCOc1ccccc1Cc1ccccc1`: the Potency result in experiment [1], in [2], in experiment [3], in [4], in [5] and in [7] was “inactive” each time. Moreover, in experiment [9], the Potency result is “inactive”.

For `CCCNC(C)(C)COC(=O)c1ccccc1`, the Potency entry in [1], in experiment [2], in experiment [3], in experiment [4], in experiment [5] and in [7] was “inactive” each time. Also, the Potency result in experiment [8] and in experiment [9] was “inactive” each time.

`CCNCCO`: the Potency entry in experiment [1], in experiment [2], in [3], in experiment [4] and in [7] was “inactive” each time.

As for `CCc1nnc(NS(=O)(=O)c2ccc(N)cc2)s1`, the Potency result in experiment [1], in [2], in experiment [3], in experiment [4], in experiment [6] and in experiment [7] was “inactive” in each case. In addition, the Potency result in experiment [8] was “inactive”.

`Clc1cccc(-c2cc(Cl)cc(Cl)c2)c1`: the Potency entry in experiment [1], in [2], in experiment [3], in experiment [4], in experiment [5] and in experiment [7] was “inactive” each time. The Potency result in experiment [8] and in experiment [9] was “inactive” in each case.

As to `CCN(CCCc1ccccc1)CCCc1ccccc1`, the Potency entry in [1], in experiment [2], in experiment [3], in experiment [4] and in experiment [7] was “inactive” throughout.

For `O=CCCc1ccccc1`, the Potency result in [1], in experiment [2], in experiment [3], in experiment [4] and in [7] was “inactive” each time.

Consider `CCOC(=O)c1cc(=O)c2c(OCC(COc3cccc4oc(C(=O)OCC)cc(=O)c34)OC(=O)[C@@H](N)CCCCN)cccc2o1`, for which the Potency entry in experiment [1], in experiment [2], in experiment [3], in experiment [4], in experiment [5] and in experiment [6] was “inactive” each time. Moreover, the Potency result in experiment [7], in [8] and in experiment [9] was “inactive” throughout.

Turning to `Cc1ccc(C(C)C)cc1O`, the Potency result in experiment [1], in experiment [2], in experiment [3], in experiment [4] and in [7] was “inactive” each time.

On to `O=C1CCCCC1C1CCCCC1` (stereo not drawn), for which the Potency result in [1], in experiment [2], in experiment [3], in experiment [4] and in experiment [7] was “inactive” in each case.

As for `CCOC(=O)NCCC[Si](OCC)(OCC)OCC`, the Potency entry in experiment [1], in experiment [2], in experiment [3], in experiment [4], in experiment [5] and in experiment [7] was “inactive” each time. In addition, the Potency entry in experiment [8] and in experiment [9] was “inactive” throughout.

For the molecule `CC(=O)N[C@@H](CC(C)C)C(=O)O`, the Potency entry in experiment [1], in [2], in [3], in experiment [4], in experiment [5] and in experiment [7] was “inactive” in each case. The Potency result in experiment [8] is “inactive”.

Consider `CCOc1ccc2nc(N)sc2c1`, for which the Potency entry in [1], in experiment [3], in experiment [4], in experiment [5], in experiment [7] and in experiment [8] was “inactive” each time. The Potency in experiment [2] is 19.9 µM (active); in [6], 21.5 µM (active); in experiment [9], 27.1 µM (active).

Regarding `CCCCC1CCC(=O)O1` (stereo not drawn), the Potency entry in experiment [1], in experiment [2], in experiment [3], in experiment [4], in experiment [5] and in experiment [6] was “inactive” each time. Also, the Potency entry in experiment [7], in experiment [8] and in [9] was “inactive” each time.

On to `CC1=C2[C@H](/C=C(\C)C(=O)O)CC[C@@H](C)[C@H]2CC1`, for which the Potency result in [1], in experiment [2], in experiment [3], in experiment [4], in [5] and in experiment [7] was “inactive” each time. In addition, in experiment [8], the Potency result was “inactive”.

In the case of `N#Cc1ccc(C(c2ccc(C#N)cc2)n2cncn2)cc1`, the Potency result in experiment [1], in experiment [2], in [3], in experiment [4] and in experiment [7] was “inactive” each time.

Turning to `CN1CCN(c2c(F)cc3c(=O)c(C(=O)O)cn(CCF)c3c2F)CC1`, the Potency result in experiment [1], in [2], in experiment [3], in [4] and in experiment [7] was “inactive” in each case.

Regarding `CN(CCCN1c2ccccc2CCc2ccccc21)CC(=O)c1ccc(Cl)cc1`, the Potency result in [1], in experiment [2], in experiment [3], in [4], in [5] and in experiment [7] was “inactive” throughout.

As to `CCN1CC(CCN2CCOCC2)C(c2ccccc2)(c2ccccc2)C1=O` (stereo not drawn), the Potency result in experiment [1], in [2], in [3], in experiment [4], in experiment [5] and in experiment [6] was “inactive” throughout. Further, the Potency result in experiment [7], in experiment [8] and in experiment [9] was “inactive” each time.

Turning to `COC(=O)C(C)O` (stereo not drawn), the Potency result in [1], in experiment [2], in experiment [3], in experiment [4] and in [7] was “inactive” each time.

`CN1C(=O)CC(c2ccccc2)C1=O` (stereo not drawn): the Potency entry in experiment [1], in [2], in experiment [3], in experiment [4], in experiment [6] and in experiment [7] was “inactive” each time.

With `CCC(=O)Nc1ccc(O)cc1`, the Potency entry in [1], in [2], in experiment [3], in experiment [4] and in [7] was “inactive” throughout.

On to `CCC1(C)NC(=O)NC1=O` (stereo not drawn), for which the Potency entry in [1], in experiment [2], in experiment [3], in experiment [4] and in experiment [7] was “inactive” throughout.

In the case of `CCOc1ccc(NS(=O)(=O)c2ccc(N)cc2)nn1`, the Potency result in [1], in [2], in experiment [3], in experiment [4] and in experiment [7] was “inactive” throughout.

As for `CCCCNc1cc(C(=O)O)cc(S(N)(=O)=O)c1Oc1ccccc1`, the Potency entry in [1], in experiment [2], in experiment [3], in experiment [4] and in experiment [7] was “inactive” each time.

In the case of `C=CCCCCCCCCO`, the Potency result in experiment [1], in experiment [2], in [3], in experiment [4] and in experiment [7] was “inactive” throughout.

`CC(Oc1c(Cl)cccc1Cl)C1=NCCN1` (stereo not drawn): the Potency entry in experiment [1], in experiment [2], in experiment [3], in [4] and in [7] was “inactive” in each case.

As to `OC[C@H]1O[C@@H](O[C@H]2[C@H](O)[C@@H](O)[C@H](O)O[C@@H]2CO)[C@H](O)[C@@H](O)[C@H]1O`, the Potency result in [1], in experiment [2], in experiment [3], in experiment [4], in [5] and in [6] was “inactive” each time. For the same molecule, the Potency result in experiment [7], in experiment [8] and in [9] was “inactive” each time.

In the case of `CN(CC1(C)CCCO1)S(=O)(=O)c1ccc(Cl)c(S(N)(=O)=O)c1` (stereo not drawn), the Potency result in experiment [1], in [2], in [3], in [4] and in [7] was “inactive” throughout.

With `CC1CN(c2ccccc2)NC1=O` (stereo not drawn), the Potency result in [1], in [2], in [3], in experiment [5] and in experiment [7] was “inactive” each time.

For the molecule `CCCc1c2oc(C(=O)O)cc(=O)c2cc2c(=O)cc(C(=O)O)n(CC)c12`, the Potency result in experiment [1], in [2], in experiment [3], in [5], in experiment [6] and in experiment [7] was “inactive” in each case. Besides, the Potency entry in experiment [8] was “inactive”.
